According to PubChem BioAssay (Tox21):
Unmarked numbers belong to inactive results. Where a call stands in place of a potency, no number is given. The source made the active and inactive calls. The call rests on the fitted dose curve; in most records, active means well fitted curve in the direction sought with a large enough effect in the repeat runs; inconclusive means weak or mixed curves; inactive means flat fitted curve, though single readings scatter.

assay: qHTS assay to test for compound auto fluorescence at 460 nm (blue) in HEK293 cells (AID 720678); conditions: blue autofluorescence 405/460 nm; series mostly up to 91.3 µM
Text: National Center for Advancing Translational Sciences [NCATS]
NIH Chemical Genomics Center [NCGC]
U.S. Environmental Protection Agency [EPA]
National Institutes of Environmental Health Sciences [NIEHS]
National Toxicology Program [NTP]
U.S. Food and Drug Administration [FDA]
Compound auto fluorescence often interferes with screening of the compound library against various biological targets and signaling pathways. Some of these compounds may have fluorophoric properties. Such properties may interfere with the assay outputs resulting in false positives and/or negatives. To decrease such complications and ensure the compound activities are relevant in terms of biological response, the Tox21 10K compound library was screened for auto fluorescence.
From the fluorophores used as reporter signals in our screening assays, the auto fluorescence equivalencies of compounds against three fluorophores have been evaluated: Triamterene, Fluorescein and Rose Bengal sodium for blue, green and red fluorescence, respectively. The fluorescence intensities were measured using Excitation/Emission wavelengths at 405/460nm, 485/535nm and 540/590nm for blue, green and red labels, respectively. This assay includes the blue fluorescence data.
Tox21 Assay Protocol Summary:
2,000 HEK293 cells in 5 uL of culture medium containing 10% dialyzed FBS per well were dispensed into black wall/clear bottom 1536-well plates using a Multidrop Combi Dispenser (Thermo Scientific). The assay plates were incubated for 4-5 hr at 37C to allow cell attachment to the well bottom, followed by the transfer of 23 nL compound or DMSO vehicle by a pintool work station (Kalypsys, San Diego, CA). After the assay plates were incubated overnight at 37C and 5% CO2, fluorescence intensities in the assay plates were measured by an Envision (PerkinElmer, Shelton, CT) plate reader using three labels for measuring blue, green and red fluorescence at […] 460, 535 and 590nm respectively.

Structure (SMILES)	Potency	fluorescence, % of triamterene
C[C@@H]1C[C@H]2[C@@H]3CCC4=CC(=O)C=C[C@]4(C)[C@@]3(F)[C@@H](O)C[C@]2(C)[C@@]1(O)C(=O)CO	inactive	
O=C(/C=C/c1ccccc1)OCCCc1ccccc1	inactive	
CCCCC1C(=O)N(c2ccccc2)N(c2ccc(O)cc2)C1=O (stereo not given)		-0.133% [at 18.6 µM]
CCCc1c(OCCCOc2ccc(OCC(=O)O)cc2)ccc(C(C)=O)c1O	inactive	
C1COCO1	inactive	
CCCCOC(=O)CCS	inactive	
C=CCCCCCCCCCCCCCCCC		0.18% [at 3.72 µM]
CCCCN(CCCC)C(=S)SSC(=S)N(CCCC)CCCC	inactive	
CO[Si](C)(OC)OC	inactive	
CCCCCCOC(=O)CCCCCCCC(=O)OCCCCCC	inactive	
COC(OC)(C(=O)c1ccccc1)c1ccccc1	inactive	
CCc1cccc(N(C)C(N)=Nc2cccc3ccccc23)c1	inactive	
O=C(O)c1snc(Cl)c1Cl	inactive	
COCCOC	inactive	
CO/N=C1\CN(c2nc3c(cc2F)c(=O)c(C(=O)O)cn3C2CC2)CC1CN (stereo not given)	inactive	
C=CC(C)(C)CC(=O)OC	inactive	
CN(C)C(=O)Nc1ccc(Oc2ccc(Cl)cc2)cc1	inactive	
O=S1OCCO1	inactive	
NC(=O)Nc1ccc(Cl)cc1	inactive	
O=C1NCCN1	inactive	

Structure (SMILES)	Potency	fluorescence, % of triamterene
Fc1c(F)c(F)c(Br)c(F)c1F	inactive	
Cc1ccnc2ccccc12	inactive	
CC(C)(O)c1ccccc1CC[C@@H](SCC1(CC(=O)O)CC1)c1cccc(/C=C/c2ccc3ccc(Cl)cc3n2)c1	inactive	
CCOC(=O)OCC	inactive	
CCCCCCCCCCCCCCC[C@H](O)[C@@H](N)CO	inactive	
CC(C)(CCl)c1ccccc1	inactive	
CC(C)CCCCCCOC(=O)CCCCC(=O)OCCCCCCC(C)C	inactive	
CC(=O)CC(c1ccc([N+](=O)[O-])cc1)c1c(O)c2ccccc2oc1=O (stereo not given)		-0.0105% [at 18.6 µM]
Cc1oncc1C(=O)Nc1ccc(C(F)(F)F)cc1	inactive	
Nc1nc(Cl)nc2c1ncn2[C@@H]1O[C@H](CO)[C@@H](O)[C@@H]1F	inactive	
CCCCCCOC(=O)C(C)C	inactive	
CC(=N\O)/C(C)=N/O	inactive	
C[Si]1(C)O[Si](C)(C)O[Si](C)(C)O1	inactive	
CCCC1C(CC)=CC(CC)=CN1c1ccccc1 (stereo not given)	inactive	
Cc1oc(C)c(C(=O)Nc2ccccc2)c1C	inactive	
Cc1nc2ccccc2s1	inactive	
NC(=O)Nc1ccc(Cl)c(Cl)c1	inactive	
CN(C(=O)C(Cl)Cl)c1ccc(OC(=O)c2ccco2)cc1	inactive	
CCC(C)=O	inactive	
Cc1cc(C(=C2C=CC(=Nc3ccc(S(=O)(=O)O)cc3S(=O)(=O)O)C=C2)c2ccc(Nc3ccc(S(=O)(=O)O)cc3)cc2)ccc1N	inactive	
